# Tests used:
# [1] = molecular target: Protein kinase C gamma type (Homo sapiens) (UniProt P05129); conditions: at 1 µM;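 note: each value is an averaged percent inhibition of the enzyme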
# [2] = molecular target: T1, Protein kinase C iota type (Homo sapiens) (UniProt P41743); conditions: at 0.1 µM
# T1 sequence (whole entry): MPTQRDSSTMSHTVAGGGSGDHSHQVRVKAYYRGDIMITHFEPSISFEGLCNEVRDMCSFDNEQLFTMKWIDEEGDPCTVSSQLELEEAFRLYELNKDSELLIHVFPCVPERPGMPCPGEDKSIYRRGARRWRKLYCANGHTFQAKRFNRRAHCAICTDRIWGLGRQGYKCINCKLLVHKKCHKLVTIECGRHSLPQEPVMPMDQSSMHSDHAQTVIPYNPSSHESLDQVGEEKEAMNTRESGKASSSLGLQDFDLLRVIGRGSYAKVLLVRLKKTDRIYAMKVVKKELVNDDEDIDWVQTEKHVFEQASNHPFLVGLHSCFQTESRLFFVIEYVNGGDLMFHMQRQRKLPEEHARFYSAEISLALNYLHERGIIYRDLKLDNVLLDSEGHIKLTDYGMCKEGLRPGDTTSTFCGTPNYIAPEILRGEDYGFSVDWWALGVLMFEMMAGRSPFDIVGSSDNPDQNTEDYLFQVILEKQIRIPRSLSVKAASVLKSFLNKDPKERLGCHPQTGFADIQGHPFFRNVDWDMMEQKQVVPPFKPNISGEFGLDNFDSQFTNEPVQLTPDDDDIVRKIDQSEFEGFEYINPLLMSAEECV
# [3] = molecular target: T1, Protein kinase C iota type (Homo sapiens); conditions: at 1 µM
# [4] = molecular target: Protein kinase C theta type (Homo sapiens) (UniProt Q04759); conditions: at 0.1 µM
# Sequence of Protein kinase C theta type (Homo sapiens) (Q04759 whole entry, looked up): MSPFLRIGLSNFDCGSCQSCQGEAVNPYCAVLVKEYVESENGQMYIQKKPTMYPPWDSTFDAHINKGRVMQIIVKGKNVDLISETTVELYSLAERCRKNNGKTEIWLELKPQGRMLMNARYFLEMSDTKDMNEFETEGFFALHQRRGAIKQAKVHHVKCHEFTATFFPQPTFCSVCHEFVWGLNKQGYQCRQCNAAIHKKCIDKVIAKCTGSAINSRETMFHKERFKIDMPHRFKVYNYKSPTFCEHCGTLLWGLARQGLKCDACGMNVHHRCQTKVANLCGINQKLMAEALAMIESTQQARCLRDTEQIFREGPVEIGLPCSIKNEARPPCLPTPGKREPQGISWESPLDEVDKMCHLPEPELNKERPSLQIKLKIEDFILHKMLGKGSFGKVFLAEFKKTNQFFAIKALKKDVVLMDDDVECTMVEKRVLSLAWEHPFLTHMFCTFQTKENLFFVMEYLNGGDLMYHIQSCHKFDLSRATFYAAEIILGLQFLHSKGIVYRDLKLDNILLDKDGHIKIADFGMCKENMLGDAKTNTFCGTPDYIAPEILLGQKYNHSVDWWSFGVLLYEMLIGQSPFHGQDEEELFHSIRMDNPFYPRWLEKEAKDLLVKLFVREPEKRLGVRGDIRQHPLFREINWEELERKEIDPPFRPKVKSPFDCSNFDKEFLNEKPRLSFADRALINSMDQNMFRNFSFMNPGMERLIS
# [5] = molecular target: Protein kinase C theta type (Homo sapiens) (UniProt Q04759); conditions: at 1 µM
# [6] = molecular target: Protein kinase C beta type (Homo sapiens) (UniProt P05771); conditions: at 0.1 µM
# Sequence of Protein kinase C beta type (Homo sapiens) (P05771 2-671 limits assumed): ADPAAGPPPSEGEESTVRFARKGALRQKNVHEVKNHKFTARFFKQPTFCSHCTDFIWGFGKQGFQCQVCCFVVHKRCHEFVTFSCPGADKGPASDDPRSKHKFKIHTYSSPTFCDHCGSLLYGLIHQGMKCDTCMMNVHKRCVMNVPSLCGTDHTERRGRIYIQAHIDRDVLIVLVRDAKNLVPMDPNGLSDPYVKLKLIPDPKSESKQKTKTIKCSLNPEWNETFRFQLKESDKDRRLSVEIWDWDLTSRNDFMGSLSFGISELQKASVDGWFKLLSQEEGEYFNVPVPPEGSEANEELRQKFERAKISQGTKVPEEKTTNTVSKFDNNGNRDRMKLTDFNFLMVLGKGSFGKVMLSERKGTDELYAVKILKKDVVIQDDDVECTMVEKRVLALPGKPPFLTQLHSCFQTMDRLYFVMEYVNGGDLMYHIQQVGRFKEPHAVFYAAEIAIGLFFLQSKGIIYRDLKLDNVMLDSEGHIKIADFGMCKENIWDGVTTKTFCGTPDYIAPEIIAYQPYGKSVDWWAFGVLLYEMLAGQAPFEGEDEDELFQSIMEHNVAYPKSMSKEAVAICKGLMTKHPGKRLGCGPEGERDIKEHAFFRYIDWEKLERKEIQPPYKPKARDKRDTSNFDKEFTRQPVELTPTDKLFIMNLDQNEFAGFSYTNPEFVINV
# [7] = molecular target: Protein kinase C beta type (Homo sapiens) (UniProt P05771); conditions: at 1 µM
# [8] = molecular target: T2, Serine/threonine-protein kinase D1 (Homo sapiens) (UniProt Q15139); conditions: at 0.1 µM
# T2 sequence (whole entry): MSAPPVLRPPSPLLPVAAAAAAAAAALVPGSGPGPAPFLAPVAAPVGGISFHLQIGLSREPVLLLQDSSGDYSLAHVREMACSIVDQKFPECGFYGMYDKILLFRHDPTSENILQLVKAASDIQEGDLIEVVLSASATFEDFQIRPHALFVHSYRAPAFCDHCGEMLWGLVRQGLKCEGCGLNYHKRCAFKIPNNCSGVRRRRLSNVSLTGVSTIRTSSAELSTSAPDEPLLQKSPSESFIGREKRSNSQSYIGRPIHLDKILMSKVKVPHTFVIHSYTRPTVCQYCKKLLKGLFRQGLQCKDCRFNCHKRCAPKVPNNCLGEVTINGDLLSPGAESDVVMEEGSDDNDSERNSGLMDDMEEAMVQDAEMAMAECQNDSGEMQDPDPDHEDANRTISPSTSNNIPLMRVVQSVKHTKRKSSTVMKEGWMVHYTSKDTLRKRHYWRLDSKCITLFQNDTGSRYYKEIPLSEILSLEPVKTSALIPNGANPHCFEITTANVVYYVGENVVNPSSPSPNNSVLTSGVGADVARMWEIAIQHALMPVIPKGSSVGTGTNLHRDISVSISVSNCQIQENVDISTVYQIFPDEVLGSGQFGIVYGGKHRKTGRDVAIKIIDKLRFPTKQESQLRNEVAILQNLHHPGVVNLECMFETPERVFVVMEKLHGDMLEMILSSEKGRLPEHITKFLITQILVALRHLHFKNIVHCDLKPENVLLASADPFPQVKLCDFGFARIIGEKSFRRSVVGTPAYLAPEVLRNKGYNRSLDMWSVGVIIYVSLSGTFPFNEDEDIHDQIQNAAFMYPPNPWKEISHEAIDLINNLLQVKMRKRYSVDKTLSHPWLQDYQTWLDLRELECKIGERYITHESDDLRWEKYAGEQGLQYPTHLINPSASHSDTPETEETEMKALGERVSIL
# [9] = molecular target: T2, Serine/threonine-protein kinase D1 (Homo sapiens); conditions: at 1 µM
# [10] = molecular target: T3, Serine/threonine-protein kinase D2 (Homo sapiens) (UniProt Q9BZL6); conditions: at 0.1 µM
# T3 sequence (whole entry): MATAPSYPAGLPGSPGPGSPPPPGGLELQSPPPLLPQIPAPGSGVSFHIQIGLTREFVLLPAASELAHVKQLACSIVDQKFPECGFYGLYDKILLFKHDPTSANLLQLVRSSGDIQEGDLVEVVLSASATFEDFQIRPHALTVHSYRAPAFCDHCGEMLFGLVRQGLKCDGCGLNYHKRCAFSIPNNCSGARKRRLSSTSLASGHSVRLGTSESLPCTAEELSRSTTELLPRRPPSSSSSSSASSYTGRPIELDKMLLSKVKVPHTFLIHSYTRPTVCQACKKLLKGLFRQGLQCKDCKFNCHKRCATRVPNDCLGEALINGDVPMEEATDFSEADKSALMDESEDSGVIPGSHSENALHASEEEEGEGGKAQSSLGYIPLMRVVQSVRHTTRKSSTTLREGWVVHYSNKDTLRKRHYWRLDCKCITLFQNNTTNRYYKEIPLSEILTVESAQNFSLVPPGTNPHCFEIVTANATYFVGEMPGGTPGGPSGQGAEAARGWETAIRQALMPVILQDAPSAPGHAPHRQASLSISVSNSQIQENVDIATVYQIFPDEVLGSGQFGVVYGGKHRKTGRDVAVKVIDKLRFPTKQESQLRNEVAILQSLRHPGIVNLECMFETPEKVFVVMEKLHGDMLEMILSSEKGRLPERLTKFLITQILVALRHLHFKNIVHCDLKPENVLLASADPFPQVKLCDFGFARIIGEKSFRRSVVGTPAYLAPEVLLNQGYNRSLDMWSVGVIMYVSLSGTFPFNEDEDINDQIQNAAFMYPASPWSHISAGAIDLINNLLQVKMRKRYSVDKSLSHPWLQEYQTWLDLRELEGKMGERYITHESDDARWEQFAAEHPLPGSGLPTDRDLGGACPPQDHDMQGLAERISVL
# [11] = molecular target: T3, Serine/threonine-protein kinase D2 (Homo sapiens); conditions: at 1 µM
# [12] = molecular target: T4, Serine/threonine-protein kinase D3 (Homo sapiens) (UniProt O94806); conditions: at 0.1 µM
# T4 sequence (whole entry): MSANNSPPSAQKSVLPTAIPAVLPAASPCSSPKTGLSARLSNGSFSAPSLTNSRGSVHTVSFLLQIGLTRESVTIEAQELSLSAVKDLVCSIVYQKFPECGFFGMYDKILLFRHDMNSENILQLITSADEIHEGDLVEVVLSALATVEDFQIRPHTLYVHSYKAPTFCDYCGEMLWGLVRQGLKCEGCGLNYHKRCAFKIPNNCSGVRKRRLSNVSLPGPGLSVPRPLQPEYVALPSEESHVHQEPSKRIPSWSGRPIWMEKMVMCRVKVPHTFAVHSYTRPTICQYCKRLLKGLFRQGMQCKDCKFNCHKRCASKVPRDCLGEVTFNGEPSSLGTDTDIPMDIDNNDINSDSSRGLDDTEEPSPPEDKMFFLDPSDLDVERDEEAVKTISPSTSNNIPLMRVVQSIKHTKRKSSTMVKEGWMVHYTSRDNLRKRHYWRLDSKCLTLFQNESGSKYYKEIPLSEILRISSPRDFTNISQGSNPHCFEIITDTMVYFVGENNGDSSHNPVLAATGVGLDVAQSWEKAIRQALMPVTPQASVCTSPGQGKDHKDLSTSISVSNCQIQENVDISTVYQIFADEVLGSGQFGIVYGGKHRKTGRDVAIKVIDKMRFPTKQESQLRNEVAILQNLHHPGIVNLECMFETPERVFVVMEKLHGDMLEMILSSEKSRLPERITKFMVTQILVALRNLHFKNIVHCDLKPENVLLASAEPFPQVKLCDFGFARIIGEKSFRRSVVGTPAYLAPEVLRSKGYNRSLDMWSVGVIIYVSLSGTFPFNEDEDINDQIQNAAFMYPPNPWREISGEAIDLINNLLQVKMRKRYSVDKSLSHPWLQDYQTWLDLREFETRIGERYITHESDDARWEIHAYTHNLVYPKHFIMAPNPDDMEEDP
# [13] = molecular target: T4, Serine/threonine-protein kinase D3 (Homo sapiens); conditions: at 1 µM
# [14] = molecular target: T5, cGMP-dependent protein kinase 1 (Homo sapiens) (UniProt Q13976); conditions: at 0.1 µM
# T5 sequence (whole entry): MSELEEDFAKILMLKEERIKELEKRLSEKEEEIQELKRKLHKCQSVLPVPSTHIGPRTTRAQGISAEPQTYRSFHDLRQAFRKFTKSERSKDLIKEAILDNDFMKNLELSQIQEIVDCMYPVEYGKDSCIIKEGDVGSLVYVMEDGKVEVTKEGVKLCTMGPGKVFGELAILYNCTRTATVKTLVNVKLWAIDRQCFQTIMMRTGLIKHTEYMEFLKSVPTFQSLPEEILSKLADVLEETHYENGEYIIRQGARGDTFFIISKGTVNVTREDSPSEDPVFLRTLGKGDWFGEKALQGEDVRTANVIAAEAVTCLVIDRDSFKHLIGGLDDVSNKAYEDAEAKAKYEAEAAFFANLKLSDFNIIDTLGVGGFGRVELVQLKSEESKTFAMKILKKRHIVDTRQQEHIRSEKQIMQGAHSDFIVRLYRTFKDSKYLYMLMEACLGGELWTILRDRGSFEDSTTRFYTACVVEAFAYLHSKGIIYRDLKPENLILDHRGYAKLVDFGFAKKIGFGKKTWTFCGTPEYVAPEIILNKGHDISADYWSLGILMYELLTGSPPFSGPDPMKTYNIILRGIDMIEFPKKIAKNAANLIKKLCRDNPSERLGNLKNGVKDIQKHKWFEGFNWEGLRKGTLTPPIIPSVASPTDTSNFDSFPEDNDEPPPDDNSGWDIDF
# [15] = molecular target: T5, cGMP-dependent protein kinase 1 (Homo sapiens); conditions: at 1 µM
# [16] = molecular target: T6, cGMP-dependent protein kinase 2 (Homo sapiens) (UniProt Q13237); conditions: at 0.1 µM
# T6 sequence (whole entry): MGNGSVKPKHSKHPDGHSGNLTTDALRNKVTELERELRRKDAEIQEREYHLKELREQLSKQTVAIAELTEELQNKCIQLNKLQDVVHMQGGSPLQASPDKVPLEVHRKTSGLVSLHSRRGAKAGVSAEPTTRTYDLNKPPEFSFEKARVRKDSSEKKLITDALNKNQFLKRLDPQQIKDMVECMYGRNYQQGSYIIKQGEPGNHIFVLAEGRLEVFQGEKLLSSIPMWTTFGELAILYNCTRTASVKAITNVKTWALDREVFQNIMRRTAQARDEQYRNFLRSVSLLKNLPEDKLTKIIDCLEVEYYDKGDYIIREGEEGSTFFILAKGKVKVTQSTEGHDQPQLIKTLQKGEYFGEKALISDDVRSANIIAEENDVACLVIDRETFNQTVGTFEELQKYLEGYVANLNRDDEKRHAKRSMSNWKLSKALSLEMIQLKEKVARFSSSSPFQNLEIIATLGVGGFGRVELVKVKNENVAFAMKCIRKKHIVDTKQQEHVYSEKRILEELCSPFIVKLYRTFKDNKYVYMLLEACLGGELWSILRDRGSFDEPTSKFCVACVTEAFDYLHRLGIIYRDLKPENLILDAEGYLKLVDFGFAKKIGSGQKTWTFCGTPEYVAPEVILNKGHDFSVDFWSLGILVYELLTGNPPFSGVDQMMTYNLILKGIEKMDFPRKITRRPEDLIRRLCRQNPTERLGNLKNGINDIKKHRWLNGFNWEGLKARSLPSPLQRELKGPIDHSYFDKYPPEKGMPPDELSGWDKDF
# [17] = molecular target: T6, cGMP-dependent protein kinase 2 (Homo sapiens); conditions: at 1 µM
# [18] = molecular target: T7, cAMP-dependent protein kinase catalytic subunit PRKX (Homo sapiens) (UniProt P51817); conditions: at 0.1 µM
# T7 sequence (whole entry): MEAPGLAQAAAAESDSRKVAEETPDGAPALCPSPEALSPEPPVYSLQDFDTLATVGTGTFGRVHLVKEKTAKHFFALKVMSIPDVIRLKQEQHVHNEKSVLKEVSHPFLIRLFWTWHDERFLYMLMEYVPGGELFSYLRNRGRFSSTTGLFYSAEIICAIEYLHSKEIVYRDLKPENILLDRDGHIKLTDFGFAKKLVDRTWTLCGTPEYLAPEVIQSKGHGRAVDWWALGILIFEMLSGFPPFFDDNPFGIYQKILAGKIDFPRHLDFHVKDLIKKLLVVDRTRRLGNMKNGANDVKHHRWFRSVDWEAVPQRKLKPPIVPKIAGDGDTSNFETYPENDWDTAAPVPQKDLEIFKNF
# [19] = molecular target: T7, cAMP-dependent protein kinase catalytic subunit PRKX (Homo sapiens); conditions: at 1 µM
# [20] = molecular target: Rho-associated protein kinase 1 (Homo sapiens) (UniProt Q13464); conditions: at 0.1 µM;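 note: values are mean percent inhibition of ROCK1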
# Sequence of Rho-associated protein kinase 1 (Homo sapiens) (Q13464 2-1354 limits assumed): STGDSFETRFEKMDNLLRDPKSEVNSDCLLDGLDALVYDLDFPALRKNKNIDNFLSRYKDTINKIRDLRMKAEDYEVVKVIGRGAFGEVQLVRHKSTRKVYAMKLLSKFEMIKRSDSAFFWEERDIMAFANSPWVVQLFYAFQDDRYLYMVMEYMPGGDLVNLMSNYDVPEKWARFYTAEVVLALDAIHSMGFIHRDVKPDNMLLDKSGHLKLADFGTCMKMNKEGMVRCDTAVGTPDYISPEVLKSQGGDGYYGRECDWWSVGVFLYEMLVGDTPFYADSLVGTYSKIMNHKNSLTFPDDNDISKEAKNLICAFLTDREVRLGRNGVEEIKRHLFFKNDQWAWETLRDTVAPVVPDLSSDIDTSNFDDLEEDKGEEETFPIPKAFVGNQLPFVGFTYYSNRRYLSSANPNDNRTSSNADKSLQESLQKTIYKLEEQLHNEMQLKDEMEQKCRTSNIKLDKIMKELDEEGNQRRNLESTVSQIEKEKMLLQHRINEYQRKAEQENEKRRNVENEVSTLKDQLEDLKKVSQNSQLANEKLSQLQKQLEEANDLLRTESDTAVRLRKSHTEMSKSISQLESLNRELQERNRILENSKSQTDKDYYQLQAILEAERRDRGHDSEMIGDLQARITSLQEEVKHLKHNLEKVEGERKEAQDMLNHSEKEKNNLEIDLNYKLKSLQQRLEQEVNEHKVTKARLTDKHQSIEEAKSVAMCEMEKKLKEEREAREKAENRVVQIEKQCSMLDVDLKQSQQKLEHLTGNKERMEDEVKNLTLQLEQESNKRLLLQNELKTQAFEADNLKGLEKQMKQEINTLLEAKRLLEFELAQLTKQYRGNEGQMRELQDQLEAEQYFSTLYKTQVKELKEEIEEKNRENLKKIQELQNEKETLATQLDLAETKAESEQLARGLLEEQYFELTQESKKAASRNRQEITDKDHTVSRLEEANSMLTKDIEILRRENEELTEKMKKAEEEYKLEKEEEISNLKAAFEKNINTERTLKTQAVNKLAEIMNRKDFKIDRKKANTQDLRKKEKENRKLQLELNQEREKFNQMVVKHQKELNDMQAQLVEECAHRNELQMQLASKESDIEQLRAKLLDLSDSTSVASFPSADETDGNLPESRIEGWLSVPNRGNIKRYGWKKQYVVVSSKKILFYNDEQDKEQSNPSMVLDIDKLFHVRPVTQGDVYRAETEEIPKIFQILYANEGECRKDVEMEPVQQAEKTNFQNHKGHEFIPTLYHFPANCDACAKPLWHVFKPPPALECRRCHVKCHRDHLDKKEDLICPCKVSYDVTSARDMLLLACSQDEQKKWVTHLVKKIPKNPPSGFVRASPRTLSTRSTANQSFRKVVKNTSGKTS
Structure (SMILES),inhibition [1] [%],inhibition [2] [%],inhibition [3] [%],inhibition [4] [%],inhibition [5] [%],inhibition [6] [%],inhibition [7] [%],inhibition [8] [%],inhibition [9] [%],inhibition [10] [%],inhibition [11] [%],inhibition [12] [%],inhibition [13] [%],inhibition [14] [%],inhibition [15] [%],inhibition [16] [%],inhibition [17] [%],inhibition [18] [%],inhibition [19] [%],inhibition [20] [%]
CCc1ccc(Oc2nccc(-c3c(-c4ccc(F)cc4)ncn3C3CCNCC3)n2)cc1,10.9,0.16,1.79,4,8.13,2.37,9.56,3.88,13,4.63,13.7,4.01,9.71,4.32,10.4,5.03,8.46,3.21,3.97,1.24
COc1cccc(/C=N/Nc2ncnc3c2cnn3-c2cccc(OC)c2)c1,6.32,1.63,1.72,1.69,4,0.47,1.93,3.52,8.09,2.74,1.36,3.64,2.93,3.82,4.05,1.19,3.17,0.44,1.94,2.52
CS(=O)(=O)CCNCc1cc(-c2cc3c(Nc4ccc(OCc5cccc(F)c5)c(Cl)c4)ncnc3s2)cs1,0.58,1.33,1.53,2.91,4.44,0.62,2,4.69,8.12,4.1,4.68,4.68,5.41,4.85,8.33,3.09,4.67,1.65,2.04,3.25
